A selection: hits, their analogues and other compounds. The true share with any hit is near 1.6%.
KCNQ2 pot: potentiators of rat KCNQ2 potassium channel | 0.54% of 310,000 active | CHO-K1 KCNQ2, FluxOR thallium flux fluorescence; active compounds read high | B-score at 10 µM | O88943;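 active = fluorescence ratio B-score at least 3 SD of library B-scores, with initial fluorescence B-score within 3 of them, cut at about 5.3 in these data; same plate scores as AID 2156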;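 note: B-score of peak minus minimum over baseline fluorescence ratio after K+ and Tl+ stimulus; positive B-score means potentiation of KCNQ2 with more thallium influx and brighter signal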
KCNQ2 inh: blocks the rat KCNQ2 potassium channel | O88943 | CHO-K1 KCNQ2, FluxOR thallium flux, 20 min; active compounds read low | B-score at 10 µM | 1.1% of 310,000 active | AID 2156;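 active = fluorescence ratio B-score at most minus 3 library SDs, with starting brightness B-score within 2 library SDs, cut at about -5.5 in these data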
Kir21 confirm: confirmation of mouse Kir2.1 potassium channel inhibitors; Tl flux remaining, % of negative control (active compounds read low), % at 10 µM; 41% of 2,300 active; Kir2.1-expressing cells, FluxOR thallium flux fluorescence; active compounds read low; shares compounds with KCNQ2 pot;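 active = Primary-screen hit whose thallium flux fell at least 3 control SD below untreated wells in both duplicates, with normal baseline fluorescence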;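 note: 0% = blank wells without stimulus and 100% = stimulated no-compound controls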
HEK293 Tl flux: parental HEK293 activity in Kir2.1 inhibitor counter-screen | shares compounds with KCNQ2 pot | AID 2105 | parental HEK293 cells, FluxOR thallium flux fluorescence; 0% = unstimulated blank wells | 19% of 2,300 active | FluxOR signal as % of negative control (100 = no effect), % at 10 µM;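 active = dye signal at least 3 control SD above or below untreated wells in both duplicates, raw fluorescence within 3, either direction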;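 note: percent is based on the flux ratio of peak minus minimum fluorescence over baseline F0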
CHO-K1 Tl ctr: counter-screen for KCNQ2 potentiators: effect in parental CHO-K1 cells; shares compounds with KCNQ2 pot; FluxOR thallium flux fluorescence; zero = vehicle mean+3SD, 100% = vehicle-minus-blank window; activity increase over 3SD of controls, % at 10 µM; 43% of 1,200 active; AID 2282;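 active = signal rise of at least 3 SD above the untreated control mean, in both duplicate wells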;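 note: counter screen of KCNQ2 potentiator hits so any rise reflects channel-independent effects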
KCNQ1 sel pot: tests whether KCNQ2 potentiators also act on human KCNQ1; shares compounds with KCNQ2 pot; CHO KCNQ1 stable, FluxOR thallium flux fluorescence; beyond 3SD, as % of vehicle-control signal; activation over 3SD threshold, % at 10 µM; 28% of 1,200 active;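 active = fluorescence ratio rise of at least 3 SD of vehicle wells above their mean, in both replicate wells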;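 note: 0% = vehicle mean plus 3 SD and 100% = vehicle minus unstimulated blank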
Target sequence (P51787 whole entry, looked up): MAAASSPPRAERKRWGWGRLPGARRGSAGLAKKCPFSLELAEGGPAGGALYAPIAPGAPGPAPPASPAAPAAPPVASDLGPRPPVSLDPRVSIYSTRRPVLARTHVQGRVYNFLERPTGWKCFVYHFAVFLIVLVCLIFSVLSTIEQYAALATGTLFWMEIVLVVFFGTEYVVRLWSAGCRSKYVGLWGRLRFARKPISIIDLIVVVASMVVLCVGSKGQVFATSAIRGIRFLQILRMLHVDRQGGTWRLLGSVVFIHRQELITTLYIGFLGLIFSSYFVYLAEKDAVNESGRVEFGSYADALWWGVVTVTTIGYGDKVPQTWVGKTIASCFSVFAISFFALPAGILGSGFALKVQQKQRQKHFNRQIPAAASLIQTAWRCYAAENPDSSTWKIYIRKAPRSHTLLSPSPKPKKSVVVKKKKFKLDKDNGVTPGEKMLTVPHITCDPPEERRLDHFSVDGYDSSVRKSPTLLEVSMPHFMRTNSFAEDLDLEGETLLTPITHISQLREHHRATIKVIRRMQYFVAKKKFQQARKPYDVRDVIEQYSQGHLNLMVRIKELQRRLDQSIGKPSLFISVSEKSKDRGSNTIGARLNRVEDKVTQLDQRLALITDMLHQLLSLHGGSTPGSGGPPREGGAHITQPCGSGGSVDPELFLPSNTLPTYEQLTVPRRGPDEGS
KCNQ2 pot conf: confirmation of rat KCNQ2 potassium channel potentiators; shares compounds with KCNQ2 pot; CHO-KCNQ2 cells, FluxOR thallium flux fluorescence; potentiation, less the hit threshold, % at 10 µM; 68% of 1,200 active;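 active = fluorescence ratio rising 3 SD or more over the vehicle control mean in both replicates, plus primary screen hit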;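 note: peak minus minimum thallium fluorescence divided by baseline after K/Tl stimulus; 0% = vehicle mean plus 3 SD and 100% = vehicle minus unstimulated blank difference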
Kir21 spec: tests whether KCNQ2 potentiators also affect mouse Kir2.1; HEK293 Kir2.1, FluxOR thallium flux fluorescence; shares compounds with KCNQ2 pot; activity over 3SD threshold, % at 10 µM; AID 2345; 2% of 1,200 active;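 active = fluorescence ratio rise of at least 3 SD above the vehicle-control mean, seen in both replicates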;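 note: 0% = vehicle mean plus 3 SD and 100% = vehicle minus no-stimulus blank window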
KCNQ2 W236L MoA: rat KCNQ2 W236L mutant potentiation by KCNQ2 potentiators | AID 2558 | CHO KCNQ2-W236L, automated patch clamp current | current increase over 3SD of negative controls (%), active compounds read high, % at 25 µM | 10% of 940 active | shares compounds with KCNQ2 pot;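 active = current increase at least 3 SD of the untreated controls above them in both duplicate recordings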
The depositor's hits bear a star; i = inactive; x = not tested or not shown.

SMILES	KCNQ2 pot	KCNQ2 inh	Kir21 confirm	HEK293 Tl flux	others
Cc1ccc(C)n1-c1nccc(-c2ccco2)n1	x	i	x	x
COC(=O)c1sccc1N(C)S(C)(=O)=O	0.09	i	x	x
O=C(NC1CCN(Cc2ccccc2)CC1)c1ccc(Cl)cc1Cl	x	i	76.5%*	i
Cc1cccc(NC(=O)CSc2nnc(-c3ccncc3)n2CC2CCCO2)c1 (configuration not stated)	1.41	i	x	x
CC(=O)Nc1ccc(NC(=O)C(C)OC(=O)CCc2c[nH]c3ccccc23)cc1 (configuration not stated)	1.47	i	x	x
COc1ccc(/C=C/C(=O)O)cc1COc1cccc(C)c1	0.61	i	x	x
CCn1c(CNc2ccc(C)cc2)nnc1SCC(=O)NCc1ccccc1	x	i	x	x
O=C(N/N=C/c1ccco1)c1cc(-c2ccc3ccccc3c2)n[nH]1	9.16*	i	i	i	CHO-K1 Tl ctr=54.0*;KCNQ1 sel pot=-13.4;KCNQ2 pot conf=32.2*;Kir21 spec=-26.9;KCNQ2 W236L MoA=i
N#CCCN(Cc1ccccc1)C(=S)Nc1ccccc1	x	i	x	x
OC(COC(c1ccc(F)cc1)c1ccc(F)cc1)CN1CCCC(C(F)(F)F)C1 (configuration not stated)	x	i	x	x
CC(Nc1ccc(Cl)cc1)c1cc(Cl)ccc1O (configuration not stated)	4.15	i	59.0%*	i
COc1ccc(S(=O)(=O)N2C(=O)/C(=C3\SC(N)=NC3=O)c3ccccc32)cc1	0.98	i	x	x
C=CCOC(=O)C1=C(C)N=C2SCCC(=O)N2C1c1ccc(OC(=O)c2ccco2)cc1 (configuration not stated)	x	i	x	x
NC(=O)c1ccc(SCC(=O)OCC(=O)N2CCCC2=O)c([N+](=O)[O-])c1	0.56	i	x	x
CCCN1CCC(NC23CC4CC(CC(C4)C2)C3)CC1	0.34	i	54.0%*	i
O=[N+]([O-])c1cccc(-c2csc(Nc3ccccc3)n2)c1	0.15	i	i	i
COc1cc2c(cc1OC)C(C)N(C(=O)c1cccs1)CC2 (configuration not stated)	x	i	x	x
Cc1cc(C)nc(N/N=C/c2ccccc2Cl)n1	0.47	i	x	x
COc1cc(C)ccc1OCCCCNCc1ccccc1	0.05	i	58.5%*	i
O=C(CSc1c2c(nc3cc(Cl)ccc13)CCCC2)NCc1ccco1	x	i	57.0%*	i
COc1ccc(OC)c(NC(=O)Nc2ccc3c(c2)OCO3)c1	0.23	i	x	x
O=C(c1ccccc1)c1ccc(OCC(O)CNCc2ccc(F)cc2)cc1 (configuration not stated)	x	i	25.5%*	i
CC(C)(C)NC(=O)CN(C(=O)CNC(=O)c1cccs1)c1ccc2c(c1)OCCO2	x	i	x	x
COc1ccc(C2=NOC(Cn3c(Cc4ccc(Cl)cc4)nc4c3c(=O)n(C)c(=O)n4C)C2)cc1 (configuration not stated)	5.4*	i	i	i	CHO-K1 Tl ctr=6.7*;KCNQ1 sel pot=-39.1;KCNQ2 pot conf=-12.7;Kir21 spec=-24.1
CCCCCC(O)(c1ccc(OC)cc1)C(CN1CCOCC1)c1ccccc1 (configuration not stated)	6.22*	i	i	i	CHO-K1 Tl ctr=62.1*;KCNQ1 sel pot=-13.4;KCNQ2 pot conf=-1.5;Kir21 spec=-29.4;KCNQ2 W236L MoA=i
SMILES	KCNQ2 pot	KCNQ2 inh	Kir21 confirm	HEK293 Tl flux	others
COc1cc(CNc2ccc(N3CCN(C(C)=O)CC3)cc2)ccc1OCc1ccccc1	x	i	x	x
Cn1c(-c2ccc(F)cc2)cnc1NCc1ccc(F)cc1	x	i	38.0%*	i
CCOc1ccc(C2=NNC(c3cccnc3)=Nc3ccc(OC)cc32)cc1	x	i	x	x
CC1=C(C)[N+](=O)C2CCCCC2N1[O-] (configuration not stated)	x	i	x	x
CC(=O)c1cccc(CN2CCCCC2C(=O)Nc2ccc(Oc3ccccc3)nc2)c1 (configuration not stated)	x	i	x	x
CC(C)(C)c1ccc(-c2nc(-c3ccncc3)no2)cc1	7*	i	i	i	CHO-K1 Tl ctr=54.1*;KCNQ1 sel pot=-12.9;KCNQ2 pot conf=45.5*;Kir21 spec=-35.8;KCNQ2 W236L MoA=i
N#Cc1cccc(Nc2c3c(nc4ccccc24)CCC3)c1	x	i	x	x
CCOC(=O)CSc1nc2c(c(-c3ccc(C)o3)c1C#N)CCCC2	7.21*	i	i	i	CHO-K1 Tl ctr=112.7*;KCNQ1 sel pot=-5.9;KCNQ2 pot conf=6.3*;Kir21 spec=-26.9;KCNQ2 W236L MoA=i
CC(C)CCn1c2ccccc2c2cc(CC(N)=O)ccc21	0.94	i	i	i
Cc1cc2c(ncn2C)c(NS(=O)(=O)c2ccc(F)cc2)c1C	0.03	i	x	x
Cc1c(NC(=O)c2ccc3c(c2)OCO3)c(=O)n(-c2ccccc2)n1C	x	i	x	x
O=C(Cc1ccon1)c1ccc(O)cc1O	x	i	x	x
COc1cc(CNCCO)cc(Br)c1OCc1ccccc1Cl	x	i	x	x
O=C(NC(=S)Nc1ccccc1)c1ccc(Br)o1	8.16*	i	i	162.0%*	CHO-K1 Tl ctr=129.6*;KCNQ1 sel pot=-19.2;KCNQ2 pot conf=34.8*;Kir21 spec=-24.2;KCNQ2 W236L MoA=i
OCCNCc1ccc(OCc2ccc(Cl)cc2Cl)cc1	x	i	31.0%*	i
CCOc1cc(C(c2c(C)[nH][nH]c2=O)c2c(C)[nH][nH]c2=O)ccc1OCc1ccc([N+](=O)[O-])cc1	x	i	i	i
CC(C)(C)c1nc(SCC(=O)N2CCCC2)c2ccccc2n1	5.13	i	x	x
O=C(CCNS(=O)(=O)c1ccc(Br)s1)NCc1ccc(F)cc1	0.09	i	x	x
CC(C)NC(=O)C(=O)NCCC1CCCCN1S(=O)(=O)c1cccs1 (configuration not stated)	0.6	i	x	x
CC(Nc1[nH]c(=O)n(C)c(=O)c1N=O)c1ccccc1 (configuration not stated)	x	i	x	x
O=C(Nc1cccc(Cl)c1)N(CCN1CCOCC1)Cc1ccccc1F	x	i	x	x
C=CCSc1nc(C)c2cc(C)cc(C)c2n1	x	i	x	x
O=C(CN1CCCCC1)NNc1nc(-c2ccccc2)c2cc(Cl)ccc2n1	11.1*	i	i	i	CHO-K1 Tl ctr=-14.9;KCNQ1 sel pot=-19.4;KCNQ2 pot conf=15.4*;Kir21 spec=-35.0;KCNQ2 W236L MoA=i
Cc1ccc(NS(=O)(=O)c2ccc(OCC(=O)Nc3cccc([N+](=O)[O-])c3)c(C)c2)cc1	0.01	i	x	x

Screening data deposited in PubChem BioAssay by Johns Hopkins Ion Channel Center.
